TDP1 cell CPT – DT40-hTDP1 cell growth loss with CPT; chicken DT40 Tdp1-/-;hTDP1 cells + 20 nM CPT, ATP luminescence, 48 h; actives 12% (n = 420,000); Potency, µM (top dose mostly 46.2 µM), without a hit: at the highest dose activity change, negative = growth inhibition, hits mostly inhibitors; also: potency is read from the fitted curve at half-maximal effect; nearly all actives have a fitted effect of over 55% in size
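Chicken DT40 Tdp1-/- cells complemented with human TDP1, 400 cells/well, exposed to compounds plus 20 nM camptothecin for at least 48 h at 37 C; viability read as ATP content by CellTiter-Glo luminescence.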
TDP1 inh – inhibitors of human tyrosyl-DNA phosphodiesterase TDP1. recombinant TDP1, AlphaScreen DNA substrate cleavage. Potency, µM (series often up to 130 µM), for the others: at the highest dose activity change, negative = inhibition, actives largely listed as inhibitors. AID 485290. actives 0.28% (n = 350,000); also: potency is read from the fitted curve at half-maximal effect; nearly all actives have a fitted effect of over 40% in size
Target sequence (Q9NUW8 whole entry, looked up): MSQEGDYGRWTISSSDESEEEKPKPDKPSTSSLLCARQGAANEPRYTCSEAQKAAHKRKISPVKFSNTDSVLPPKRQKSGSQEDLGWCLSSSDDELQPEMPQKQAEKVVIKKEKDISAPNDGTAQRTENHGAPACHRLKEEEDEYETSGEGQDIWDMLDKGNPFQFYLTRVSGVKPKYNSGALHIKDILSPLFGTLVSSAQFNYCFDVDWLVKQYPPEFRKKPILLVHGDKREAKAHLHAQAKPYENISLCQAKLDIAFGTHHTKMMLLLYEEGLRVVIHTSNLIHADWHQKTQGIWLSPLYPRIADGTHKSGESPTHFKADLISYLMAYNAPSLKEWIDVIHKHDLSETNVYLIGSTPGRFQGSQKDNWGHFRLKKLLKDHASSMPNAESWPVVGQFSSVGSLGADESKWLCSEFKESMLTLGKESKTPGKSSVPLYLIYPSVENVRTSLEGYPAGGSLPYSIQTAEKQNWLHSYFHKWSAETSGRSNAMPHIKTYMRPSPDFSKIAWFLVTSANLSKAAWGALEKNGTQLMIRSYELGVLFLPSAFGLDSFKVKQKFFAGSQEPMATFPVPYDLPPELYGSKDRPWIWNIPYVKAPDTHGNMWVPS
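Enzyme-compound mixtures sat 15 min at room temperature, followed by a 5 min reaction with 15 nM final substrate and 10 min with AlphaScreen beads. Recombinant human Tdp1 was used at 1 nM final.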
IL-1B inflam inh – inhibitors of inflammasome signaling (IL-1 beta secretion); actives 4.7% (n = 360,000); THP-1 LPS/ATP IL-1B secretion, AlphaLISA, 16 h; hits give low values; activity change, % at 57.5 µM; in the data active = activity change below about -50%; inconclusive = mostly about -30% to -49%
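Secreted IL-1B measured by AlphaLISA bead assay after 16 h compound exposure of THP-1 cells; compounds (final up to 57.5 uM) added 1 h before LPS (250 ng/mL) and ATP (1.25 mM) stimulation; lower signal means less secretion.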
DT40 TDP1 no CPT – qHTS for Inhibitors of human tyrosyl-DNA phosphodiesterase 1 (TDP1): qHTS in cells in absence of CPT; DT40 Tdp1-/- hTDP1 cells, no CPT, ATP luminescence, 48 h; actives 15% (n = 420,000); Potency, µM (highest dose often 46.2 µM), for the others: top-dose activity change, negative = growth inhibition, hits mostly inhibitors; also: potency is read from the fitted curve at half-maximal effect; nearly all actives have a fitted effect of over 55% in size
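A cellular qHTS used chicken DT40 cells lacking endogenous Tdp1 but carrying stably transfected human TDP1. Compounds were applied without camptothecin, and cell growth kinetics were judged by ATP-dependent luminescence after ≥48 hr.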
Six1-Eya2 blk – inhibitors of human Six1/Eya2 interaction; Q15475+O00167; AlphaScreen GST-Six1/His-Eya2 binding, biochemical; hits give low values; activity change, % (concentration not given with the values); actives 0.56% (n = 360,000); AID 651725; in the data active = activity change below about -65%; inconclusive = mostly about -30% to -63%
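AlphaScreen with GST-Six1 and His-Eya2 (5X mix: 250 nM and 500 nM), glutathione donor and nickel acceptor beads; buffer 50 mM Tris pH 8.0, 300 mM NaCl, 1 mM TCEP; 1 h at 37 C in the dark.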
CtBP-E1A inh – inhibitors of CtBP/E1A interaction. activity change, % (concentration not given with the values). actives 0.49% (n = 340,000). AlphaScreen GST-E1A/His-CtBP binding, 1536-well; hits give low values; in the data active = activity change below about -65%; inconclusive = mostly about -30% to -63%
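In 5 uL wells, 23 nL compound meets equimolar GST-E1A and His-CtBP (5X stock 125 nM each) for 2 h, 37 °C. Beads (5X, 50 ug/mL) then 1 h, 37 °C, dark.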
Numbers without * were called inactive; ? = inconclusive; / = not tested or not shown; [ ] = another dose, or the depositor's remark. Sampled rows, rich in hits. Any-hit rate of the full collection: about 18%. Unless noted, calls follow the shape of the dose curve; as a rule, active = well fitted curve in the direction sought with a large enough effect; inconclusive = small, poorly fitted or top-dose-only effect, or another doubt; inactive = no such curve, though single readings can be large; an effect the other way counts as inactive or inconclusive. % is scaled to controls: 0 for no effect and ±100 for the full control effect.

SMILES	TDP1 cell CPT	TDP1 inh	IL-1B inflam inh	DT40 TDP1 no CPT	Six1-Eya2 blk	CtBP-E1A inh
C/C(=N\N1C(=O)c2ccccc2NC1c1ccco1)c1ccccc1O (centres undefined)	-87%	3%	69	12µM*	-10	/
O[C@@H]1CO[C@H]2[C@@H]1OC[C@@H]2O	8%	/	/	-8%	/	/
Cc1ccc(OC(=O)c2ccccc2)cc1C	-1%	/	-3	5%	27	37
O=C(NCc1cccs1)c1ccc(Cn2c(SCc3ccccc3)nc3cccnc32)cc1	?	5%	/	26µM*	/	/
O=C1CCCN1C(=O)CCC(=O)N1CCCC1=O	-15%	-6%	-4	-18%	7	-1
COc1ccc(-c2nnc(SCC(=O)Nc3ccccc3OC)o2)cc1	?	2%	-1	-28%	-10	-9
CCc1ccc(/C=N/NC(=O)c2c[nH]c3ccccc23)s1	21µM*	8%	?	-20%	-3	0
C=CCNC(=O)CSc1nc2ccccc2c(=O)n1CCc1ccc(OC)c(OC)c1	?	/	-17	?	-8	3
Cc1ccc[n+](CC(=O)Nc2ccc([N+](=O)[O-])cc2)c1	10µM*	/	-80*	21µM*	-4	/
COc1ccc(C2=NS(=O)(=O)N(C)C(C(=O)NC3CCCCC3)=C2)cc1OC	9.2µM*	/	2	18µM*	0	2
CCOC(=O)C1(C)CCCN1C(=O)c1ccc(C)cc1 (centres undefined)	-24%	/	20	-17%	-3	4
CC(=O)c1ccc(NC(=O)C2=CC(c3ccc(C)cc3)=NS(=O)(=O)N2C)cc1	8.2µM*	17%	/	4.1µM*	/	/
COc1ccccc1-c1nc2c(c(SCC(=O)Nc3ccc(C)c(C)c3)n1)Cc1c(CO)cnc(C)c1O2	16µM*	10%	/	9.2µM*	/	/
Cc1ccc(C(=O)N/C(=C\c2ccc(-c3cccc([N+](=O)[O-])c3)o2)C(=O)NC(C)(C)C)cc1	15µM*	0%	-7	16µM*	-5	-5
Cc1ccc(N2C(=O)[C@@H]3[C@H](C2=O)C2CCCN2[C@@H]3C(=O)c2ccccc2)cc1 (some centres undefined)	-18%	9%	-8	?	-2	4
O=C(c1cc2nc(-c3cccs3)cc(C(F)(F)Cl)n2n1)N1CCCc2ccccc21	?	-5%	?	?	9	43
Cc1ccc(C)c(N(C(=O)c2snc(C(N)=O)c2N)C(C(=O)NCC2CCCO2)c2cccs2)c1 (centres undefined)	7.3µM*	1%	28	8.2µM*	-8	4
O=C(Nc1ccc(N2CCCCC2)cc1)c1ccc(F)cc1F	-22%	3%	-20	-10%	-1	-8
Cc1ccc(NC(=O)/C(C#N)=C(\N)C(Cl)(Cl)Cl)nc1	0.58µM*	5%	-100*	2.1µM*	?	-16
Cc1ccc(C)c(CN2C(=O)c3ccccc3S(=O)c3ccc(C(=O)NCc4ccco4)cc32)c1 (centres undefined)	?	10%	/	16µM*	/	/
NC(=O)c1nsc(C(=O)N(c2ccc(F)cc2)C(C(=O)NCC2CCCO2)c2c[nH]c3ccccc23)c1N (centres undefined)	?	4%	-60*	?	11	0
COc1ccc(NC(=O)CSc2oc(-c3ccco3)nc2S(=O)(=O)c2ccccc2)c(OC)c1	?	0%	/	?	/	/
CCCCOc1ccc(C(=O)N/C(=C\c2ccc(Br)cc2)C(=O)NC2CCCCC2)cc1	5.2µM*	-6%[12.3 µM]	/	?	/	/
N#C/C(=C/C1=C(N2CCOCC2)C(=C/c2ccccc2)/CC1)C(=O)Nc1ccccc1F	13µM*	/	21	16µM*	-18	-23
CCc1ccccc1Nc1cc(C(=O)NC(C)c2ccccc2)c2ccccc2n1 (centres undefined)	29µM*	-2%	/	?	/	/
SMILES	TDP1 cell CPT	TDP1 inh	IL-1B inflam inh	DT40 TDP1 no CPT	Six1-Eya2 blk	CtBP-E1A inh
Cc1ccc(N(CC(=O)N/N=C/c2cccs2)S(C)(=O)=O)cc1Cl	-10%	-1%	-13	-4%	-1	6
O=C(CC(=O)c1ccccc1)CS(=O)(=O)c1ccccc1	?	/	-4	?	-3	-2
O=C(CCNS(=O)(=O)c1cccc2nsnc12)N1CCN(c2ccccn2)CC1	/	7%	/	/	/	/
CCCCC(=O)NCc1nc2cccnc2n1Cc1ccc(OC)cc1	-17%	5%	/	-8%	/	/
Cc1c(C(=O)Nn2cnnc2)oc2ccccc12	-7%	-7%	26	11%	1	4
CCOC(=O)c1nnc(-c2ccccc2)[nH]c1=O	-28%	3%	16	8%	2	15
CCOC(=O)c1sc2nc(SCC(=O)NCc3ccco3)n(Cc3ccccc3)c(=O)c2c1C	-22%	-1%	8	?	-3	4
COC(=O)c1[nH]c2ccc(C)cc2c1NC(=O)CN1CCc2cc(OC)c(OC)cc2C1	16µM*	3%	-12	23µM*	-19	-22
COc1ccc(Cn2c(=O)[nH]c3cc(C(=O)N4CCN(c5ccccc5OC)CC4)ccc3c2=O)cc1	?	6%	-7	23µM*	-13	13
COc1ccc(-c2ccc(=O)[nH]n2)cc1	-2%	0%	-3	-2%	-2	-6
O=C(Nc1ccc2c(c1)OCO2)c1ccc2nc[nH]c2c1	-20%	0%	-17	-1%	-24	-18
COc1ccc(C(=O)CC(=O)Nc2ccc([N+](=O)[O-])cc2)cc1	16µM*	/	?	?	?	-16
Cn1nc([N+](=O)[O-])nc1Oc1ccccc1C(=O)N1CCOCC1	1%	-3%	12	2%	12	5
CCOc1ccccc1CNCc1cccn1-c1nnc(N2CCN(c3ccccc3)CC2)s1	5.8µM*	7%	/	3.3µM*	/	/
C(=N\Nc1nc2ccccc2[nH]1)/c1ccc2c(c1)OCCO2	?	10%	41	?	-15	/

Compound activity from PubChem BioAssay.
